Of roughly 7,900 targets only a part is listed; those with a hit were picked by preference. About 0.6% of all pairs of compound and target were hits. Unmarked numbers belong to inactive results.
Tests used:
Assay in all cases: log2 fold change, soluble protein after heating vs DMSO (PISA); higher = thermal stabilisation; K562 cells, 10 uM, 30 min; active = over 0.2 and 3.5 SD of the protein, either way, in both replicates (recomputed)
[1] = compound: CS(=O)(=O)c1ccc(-c2cnc(N)c(C(=O)Nc3ccccc3)n2)cc1
Procedure, shortened: (§1)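 Aliquots of K562 cells (2×10^6 cells/mL) treated with 10 μM compound for 30 min were heated for 3 min over 48°C-58°C. After pooling and extraction in PBS with 0.5% NP-40 at 4°C, soluble protein from a 21,000xg, 90 min spin was quantified by TMTpro 16plex LC-MS/MS with channel sums equalised. Thermal stability is expressed against control samples, from duplicates, as a log2 fold change.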

crizotinib = compound: C[C@@H](Oc1cc(-c2cnn(C3CCNCC3)c2)cnc1N)c1c(Cl)ccc(F)c1Cl [crizotinib]
Procedure, shortened: as §1

[2] = compound: C[C@@H]1COCCN1C2=NC(=NC(=C2)C3(CC3)S(=O)(=O)C)C4=C5C=CNC5=CC=C4
Procedure, shortened: as §1

[3] = compound: C[C@H](C1=CC=C(C=C1)C(=O)NC2=C3C=CNC3=NC=C2)N
Procedure, shortened: as §1

duvelisib = compound: C[C@H](Nc1ncnc2nc[nH]c12)c1cc2cccc(Cl)c2c(=O)n1-c1ccccc1 [duvelisib]
Procedure, shortened: as §1

gandotinib = compound: Cc1cc(Nc2cc(CN3CCOCC3)c3nc(C)c(Cc4ccc(Cl)cc4F)n3n2)n[nH]1 [gandotinib]
Procedure, shortened: as §1

tozasertib = compound: Cc1cc(Nc2cc(N3CCN(C)CC3)nc(Sc3ccc(NC(=O)C4CC4)cc3)n2)n[nH]1 [tozasertib]
Procedure, shortened: as §1

[4] = compound: Cc1cc(SCc2sc(-c3ccc(C(F)(F)F)cc3)nc2C)ccc1OCC(=O)O
Procedure, shortened: as §1

doramapimod = compound: Cc1ccc(-n2nc(C(C)(C)C)cc2NC(=O)Nc2ccc(OCCN3CCOCC3)c3ccccc23)cc1 [doramapimod]
Procedure, shortened: as §1

ispinesib = compound: Cc1ccc(C(=O)N(CCCN)[C@@H](c2nc3cc(Cl)ccc3c(=O)n2Cc2ccccc2)C(C)C)cc1 [ispinesib]
Procedure, shortened: as §1

bafetinib = compound: Cc1ccc(NC(=O)c2ccc(CN3CC[C@H](N(C)C)C3)c(C(F)(F)F)c2)cc1Nc1nccc(-c2cncnc2)n1 [bafetinib]
Procedure, shortened: as §1

[5] = compound: Cc1cccc(CC(=O)N2CCc3c2ccc(-c2cn(C)c4ncnc(N)c24)c3F)n1
Procedure, shortened: as §1

nilotinib = compound: Cc1cn(-c2cc(NC(=O)c3ccc(C)c(Nc4nccc(-c5cccnc5)n4)c3)cc(C(F)(F)F)c2)cn1 [nilotinib]
Procedure, shortened: as §1

[6] = compound: Cc1nc(Nc2n[nH]c3c2CN(C(=O)N[C@H](CN(C)C)c2ccccc2)C3(C)C)c2sccc2n1
Procedure, shortened: as §1

dasatinib = compound: Cc1nc(Nc2ncc(C(=O)Nc3c(C)cccc3Cl)s2)cc(N2CCN(CCO)CC2)n1 [dasatinib]
Procedure, shortened: as §1

[7] = compound: Cc1ncc(-c2ccnc(Nc3ccc(S(C)(=O)=O)cc3)n2)n1C(C)C
Procedure, shortened: as §1

[8] = compound: Cn1cc(-c2ccc3c(c2)CCN3C(=O)Cc2cccc(C(F)(F)F)c2)c2c(N)ncnc21
Procedure, shortened: as §1

[9] = compound: Cn1cc(-c2ccc3nnc(C(F)(F)c4ccc5ncccc5c4)n3n2)cn1
Procedure, shortened: as §1

tipifarnib = compound: Cn1cncc1[C@@](N)(c1ccc(Cl)cc1)c1ccc2c(c1)c(-c1cccc(Cl)c1)cc(=O)n2C [tipifarnib]
Procedure, shortened: as §1

mubritinib = compound: FC(F)(F)c1ccc(/C=C/c2nc(COc3ccc(CCCCn4ccnn4)cc3)co2)cc1 [mubritinib]
Procedure, shortened: as §1

UniProt P17980, sequence (P17980 whole entry, looked up): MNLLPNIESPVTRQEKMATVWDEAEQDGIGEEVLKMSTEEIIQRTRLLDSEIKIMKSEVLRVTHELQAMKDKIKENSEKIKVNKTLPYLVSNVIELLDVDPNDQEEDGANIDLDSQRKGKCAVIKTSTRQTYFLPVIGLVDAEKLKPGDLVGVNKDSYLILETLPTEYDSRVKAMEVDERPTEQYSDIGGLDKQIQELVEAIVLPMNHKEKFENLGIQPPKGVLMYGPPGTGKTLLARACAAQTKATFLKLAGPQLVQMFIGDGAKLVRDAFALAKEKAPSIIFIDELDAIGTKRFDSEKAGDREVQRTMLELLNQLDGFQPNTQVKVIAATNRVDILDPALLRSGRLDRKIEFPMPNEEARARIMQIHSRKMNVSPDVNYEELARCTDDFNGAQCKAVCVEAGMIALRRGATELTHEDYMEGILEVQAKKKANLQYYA
UniProt P48556, sequence (P48556 whole entry, looked up): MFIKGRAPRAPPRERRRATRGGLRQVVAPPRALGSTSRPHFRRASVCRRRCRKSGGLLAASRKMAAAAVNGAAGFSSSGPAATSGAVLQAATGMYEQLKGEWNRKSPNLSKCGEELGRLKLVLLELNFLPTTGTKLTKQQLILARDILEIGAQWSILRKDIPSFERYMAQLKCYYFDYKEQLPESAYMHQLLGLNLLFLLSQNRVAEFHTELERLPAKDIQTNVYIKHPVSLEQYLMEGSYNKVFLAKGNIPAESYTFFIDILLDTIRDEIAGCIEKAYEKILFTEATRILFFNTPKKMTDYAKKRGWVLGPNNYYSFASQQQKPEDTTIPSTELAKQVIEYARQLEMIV
UniProt Q16401, sequence (Q16401 whole entry, looked up): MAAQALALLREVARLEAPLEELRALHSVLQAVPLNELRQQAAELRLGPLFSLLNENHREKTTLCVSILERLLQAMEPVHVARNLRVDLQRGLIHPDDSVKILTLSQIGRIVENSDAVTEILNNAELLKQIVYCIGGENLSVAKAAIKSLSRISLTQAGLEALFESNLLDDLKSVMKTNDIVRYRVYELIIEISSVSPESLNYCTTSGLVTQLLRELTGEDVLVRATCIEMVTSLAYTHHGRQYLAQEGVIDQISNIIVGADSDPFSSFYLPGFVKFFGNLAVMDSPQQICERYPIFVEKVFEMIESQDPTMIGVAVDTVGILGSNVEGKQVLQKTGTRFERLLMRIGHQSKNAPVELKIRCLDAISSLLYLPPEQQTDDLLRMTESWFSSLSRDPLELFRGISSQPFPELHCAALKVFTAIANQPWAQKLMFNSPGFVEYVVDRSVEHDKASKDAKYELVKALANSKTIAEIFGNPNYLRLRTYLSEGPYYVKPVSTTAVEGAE
UniProt Q9P2B2, sequence (Q9P2B2 whole entry, looked up): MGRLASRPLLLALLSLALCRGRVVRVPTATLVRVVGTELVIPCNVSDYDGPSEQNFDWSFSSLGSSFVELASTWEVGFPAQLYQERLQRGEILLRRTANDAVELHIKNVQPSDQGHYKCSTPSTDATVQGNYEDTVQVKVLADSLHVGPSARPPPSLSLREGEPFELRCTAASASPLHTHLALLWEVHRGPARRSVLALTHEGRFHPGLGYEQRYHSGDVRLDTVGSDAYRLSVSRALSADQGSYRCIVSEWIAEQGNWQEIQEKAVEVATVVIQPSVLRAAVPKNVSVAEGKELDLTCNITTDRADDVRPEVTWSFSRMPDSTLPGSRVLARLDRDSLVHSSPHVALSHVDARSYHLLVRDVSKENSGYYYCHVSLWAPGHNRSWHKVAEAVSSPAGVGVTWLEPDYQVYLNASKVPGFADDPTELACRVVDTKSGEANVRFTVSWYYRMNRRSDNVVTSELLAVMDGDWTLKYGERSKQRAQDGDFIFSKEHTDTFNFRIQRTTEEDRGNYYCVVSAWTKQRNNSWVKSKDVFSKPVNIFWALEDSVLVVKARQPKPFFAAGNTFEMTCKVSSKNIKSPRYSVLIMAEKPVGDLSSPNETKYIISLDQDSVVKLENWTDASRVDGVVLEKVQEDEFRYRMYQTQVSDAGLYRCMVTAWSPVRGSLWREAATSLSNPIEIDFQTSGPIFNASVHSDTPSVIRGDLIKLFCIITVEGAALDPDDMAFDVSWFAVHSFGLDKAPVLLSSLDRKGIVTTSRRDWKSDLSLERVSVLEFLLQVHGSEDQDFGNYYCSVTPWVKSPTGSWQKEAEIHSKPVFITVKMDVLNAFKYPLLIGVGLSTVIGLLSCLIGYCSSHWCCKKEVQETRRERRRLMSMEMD
UniProt Q8IV08, sequence (Q8IV08 whole entry, looked up): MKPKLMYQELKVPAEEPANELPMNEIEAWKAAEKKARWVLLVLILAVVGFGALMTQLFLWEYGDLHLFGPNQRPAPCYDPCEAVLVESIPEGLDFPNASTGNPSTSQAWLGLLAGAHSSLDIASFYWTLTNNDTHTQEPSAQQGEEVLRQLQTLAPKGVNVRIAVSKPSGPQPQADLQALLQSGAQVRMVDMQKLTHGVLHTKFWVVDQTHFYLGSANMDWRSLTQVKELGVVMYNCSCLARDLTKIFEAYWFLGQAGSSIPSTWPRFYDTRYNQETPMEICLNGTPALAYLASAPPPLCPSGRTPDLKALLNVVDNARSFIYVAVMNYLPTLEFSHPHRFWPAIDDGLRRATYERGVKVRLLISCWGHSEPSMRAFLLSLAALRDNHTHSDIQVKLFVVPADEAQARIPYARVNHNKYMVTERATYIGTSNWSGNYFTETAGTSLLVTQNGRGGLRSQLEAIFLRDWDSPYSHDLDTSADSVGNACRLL
UniProt P28340, sequence (P28340 whole entry, looked up): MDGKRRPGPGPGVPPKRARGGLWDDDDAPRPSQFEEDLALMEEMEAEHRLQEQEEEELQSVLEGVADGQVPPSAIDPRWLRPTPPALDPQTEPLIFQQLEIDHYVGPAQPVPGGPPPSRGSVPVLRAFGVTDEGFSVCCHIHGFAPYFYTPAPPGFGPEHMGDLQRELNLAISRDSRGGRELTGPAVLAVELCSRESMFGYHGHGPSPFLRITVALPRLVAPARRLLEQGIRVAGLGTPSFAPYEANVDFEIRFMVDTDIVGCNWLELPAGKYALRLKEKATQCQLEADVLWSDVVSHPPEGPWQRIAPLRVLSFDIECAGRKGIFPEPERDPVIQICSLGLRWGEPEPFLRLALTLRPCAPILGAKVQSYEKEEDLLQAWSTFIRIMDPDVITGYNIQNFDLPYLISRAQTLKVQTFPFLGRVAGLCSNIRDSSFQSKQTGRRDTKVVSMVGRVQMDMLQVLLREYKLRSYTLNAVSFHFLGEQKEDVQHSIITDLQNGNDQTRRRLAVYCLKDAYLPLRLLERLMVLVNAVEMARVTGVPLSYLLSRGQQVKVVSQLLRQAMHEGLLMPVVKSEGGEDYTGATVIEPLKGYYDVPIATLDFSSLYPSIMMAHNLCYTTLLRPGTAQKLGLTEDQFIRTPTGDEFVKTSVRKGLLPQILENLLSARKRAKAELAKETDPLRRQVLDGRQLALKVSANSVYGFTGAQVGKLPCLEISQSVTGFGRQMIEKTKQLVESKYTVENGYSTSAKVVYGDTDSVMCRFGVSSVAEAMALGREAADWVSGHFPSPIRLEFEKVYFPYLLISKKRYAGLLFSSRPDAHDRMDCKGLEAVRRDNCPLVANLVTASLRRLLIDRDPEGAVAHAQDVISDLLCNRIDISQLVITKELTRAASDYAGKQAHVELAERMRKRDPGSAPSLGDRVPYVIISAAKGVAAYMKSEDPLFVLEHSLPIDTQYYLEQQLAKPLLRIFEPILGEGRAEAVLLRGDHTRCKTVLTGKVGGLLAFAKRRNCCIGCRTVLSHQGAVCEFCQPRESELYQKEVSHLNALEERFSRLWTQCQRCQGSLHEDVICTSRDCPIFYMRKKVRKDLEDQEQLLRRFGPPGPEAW
UniProt P78356, sequence (P78356 whole entry, looked up): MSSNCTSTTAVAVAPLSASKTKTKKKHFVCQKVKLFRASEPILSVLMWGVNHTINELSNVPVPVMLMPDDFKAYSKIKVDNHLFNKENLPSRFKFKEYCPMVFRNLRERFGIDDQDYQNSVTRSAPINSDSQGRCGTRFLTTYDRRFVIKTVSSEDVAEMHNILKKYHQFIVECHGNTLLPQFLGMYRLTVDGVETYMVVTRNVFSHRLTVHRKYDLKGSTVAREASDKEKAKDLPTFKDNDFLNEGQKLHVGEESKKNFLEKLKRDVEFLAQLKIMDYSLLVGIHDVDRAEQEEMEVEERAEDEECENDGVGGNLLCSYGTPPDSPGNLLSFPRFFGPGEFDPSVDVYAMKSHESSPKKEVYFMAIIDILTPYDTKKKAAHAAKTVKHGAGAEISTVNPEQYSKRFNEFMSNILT
UniProt Q9Y244, sequence (Q9Y244 whole entry, looked up): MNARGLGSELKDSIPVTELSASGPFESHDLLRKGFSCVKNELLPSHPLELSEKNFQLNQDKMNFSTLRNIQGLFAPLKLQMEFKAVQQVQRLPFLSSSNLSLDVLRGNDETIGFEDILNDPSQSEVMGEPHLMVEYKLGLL

Row | Target | log2 fold change [1] | log2 fold change (crizotinib) | log2 fold change [2] | log2 fold change [3] | log2 fold change (duvelisib) | log2 fold change (gandotinib) | log2 fold change (tozasertib) | log2 fold change [4] | log2 fold change (doramapimod) | log2 fold change (ispinesib) | log2 fold change (bafetinib) | log2 fold change [5] | log2 fold change (nilotinib) | log2 fold change [6] | log2 fold change (dasatinib) | log2 fold change [7] | log2 fold change [8] | log2 fold change [9] | log2 fold change (tipifarnib) | log2 fold change (mubritinib)
1 | POMP (UniProt Q9Y244) | -0.086 | -0.059 | -0.023 | -0.076 | 0.055 | 0.027 | 0.001 | -0.245 | -0.143 | 0.108 | -0.097 | -0.101 | 0.142 | -0.093 | 0.006 | -0.092 | 0.079 | 0.156 | 0.116 | 0.01
2 | PRUNE1 (UniProt Q86TP1) | -0.011 | -0.064 | -0.002 | -0.026 | -0.047 | -0.071 | 0.097 | 0.056 | 0.008 | -0.018 | -0.037 | 0.045 | -0.051 | -0.054 | -0.178 | 0.082 | -0.045 | -0.045 | -0.122 | -0.056
3 | PTGFRN (UniProt Q9P2B2) | 0.068 | 0.057 | 0.063 | -0.003 | 0.122 | -0.023 | -0.101 | -0.065 | 0.001 | 0.165 | -0.061 | -0.04 | 0.087 | 0.024 | 0.046 | 0.048 | 0.038 | 0.009 | 0.032 | 0.065
4 | PEX16 isoform 2 (UniProt Q9Y5Y5) | -0.001 | -0.142 | 0.052 | -0.072 | 0.096 | -0.104 | 0.018 | 0.057 | 0.106 | -0.23 | -0.202 | 0.016 | -0.067 | 0.006 | 0.004 | -0.006 | 0.079 | 0.079 | -0.067 | 0.174
5 | POLR2I (UniProt P36954) | 0.003 | 0.334 | 0.052 | 0.001 | 0.085 | 0.336 | -0.086 | -0.032 | -0.047 | 0.127 | -0.044 | 0.024 | -0.026 | 0.233 | 0.079 | 0.338 | -0.029 | 0.021 | 0.072 | -0.054
6 | PRKCA (UniProt P17252) | -0.023 | -0.081 | 0.044 | -0.041 | 0.158 | -0.227 | -0.052 | 0.232 | 0.01 | -0.112 | -0.043 | -0.066 | -0.011 | -0.173 | -0.233 | -0.005 | 0.082 | -0.022 | -0.026 | 0.054
7 | PRPF31 (UniProt Q8WWY3) | 0.041 | 0.013 | 0.181 | 0.137 | 0.133 | -0.044 | 0.08 | 0.159 | 0.069 | -0.029 | -0.012 | 0.01 | -0.037 | -0.572 (active) | -0.274 | -0.387 | 0.055 | 0.053 | -0.031 | -0.014
8 | PRKCB isoform 2 (UniProt P05771) | 0.019 | -0.039 | 0.039 | -0.063 | 0.035 | -0.079 | 0.018 | 0.032 | -0.01 | -0.017 | -0.037 | 0.025 | -0.022 | -0.3 (active) | -0.054 | 0.034 | 0.04 | 0 | -0.051 | 0.054
9 | PIP4K2B (UniProt P78356) | 0.63 (active) | -0.01 | 0.048 | -0.072 | 0.028 | -0.031 | -0.025 | -0.009 | -0.055 | -0.007 | 0.258 | 0.011 | 0.085 | 0.05 | 0.139 | 0.538 (active) | 0.055 | 0.172 | -0.03 | -0.083
10 | PLD3 (UniProt Q8IV08) | -0.034 | -0.158 | 0.005 | -0.03 | -0.012 | 0.006 | -0.009 | -0.023 | 0.001 | -0.132 | -0.308 (active) | -0.007 | -0.043 | 0.064 | -0.024 | -0.03 | -0.007 | 0.013 | -0.01 | 0.035
11 | PSMD8 (UniProt P48556) | 0.034 | 0.011 | -0.053 | 0.156 | -0.016 | 0.002 | 0.008 | 0.059 | 0.028 | 0.015 | 0.089 | -0.013 | 0.039 | 0.054 | 0.029 | -0.031 | -0.07 | 0.009 | 0.117 | -0.032
12 | PSMD5 (UniProt Q16401) | 0.008 | 0.006 | 0.046 | -0.064 | -0.023 | -0.051 | 0.043 | -0.013 | -0.03 | 0.03 | -0.09 | 0.006 | -0.015 | -0.026 | -0.026 | 0.006 | 0.018 | 0.002 | -0.05 | 0.023
13 | PI4K2A (UniProt Q9BTU6) | 0.031 | -0.185 | 0.032 | 0 | 0.043 | -0.004 | -0.009 | 0.001 | 0.015 | -0.244 (active) | -0.127 | -0.042 | 0.004 | 0.037 | -0.011 | 0.076 | 0.002 | 0.056 | 0.031 | -0.006
14 | POLD1 (UniProt P28340) | 0.019 | -0.042 | 0.041 | -0.025 | 0.004 | 0.036 | 0.016 | 0.046 | -0.018 | -0.01 | -0.055 | 0.023 | -0.03 | -0.006 | -0.049 | -0.052 | 0.063 | 0.01 | -0.066 | 0.006
15 | PLEKHM2 (UniProt Q8IWE5) | 0.023 | -0.162 | 0.02 | -0.047 | 0.044 | -0.06 | 0.144 | 0.04 | 0.064 | -0.02 | -0.09 | -0.024 | -0.054 | -0.002 | -0.072 | -0.077 | 0.001 | -0.08 | -0.028 | 0.096
16 | PSMC3 (UniProt P17980) | 0.002 | 0.012 | -0.098 | 0.067 | -0.048 | 0.027 | 0.024 | 0.011 | 0.017 | -0.024 | 0.072 | -0.033 | -0.004 | 0.059 | 0.016 | -0.017 | -0.1 | -0.005 | 0.124 | -0.016

— the supplement of paper PMC10849652
